Holding throughout (assay): NCI-60 one-dose screen, 48 h (100 = growth as untreated, 0 = no growth, -100 = all killed)
One test deals with HCT-15 colon. To be noted: 10 µM unless noted.
A further test has as its system HT29 colon. To be noted: 10 µM unless noted.
The subject of the next test is SNB-75 CNS. To be noted: 10 µM unless noted.
The next test has as its system SNB-19 CNS. To be noted: 10 µM unless noted.
In a further test the test system is U251 CNS. The settings on record: 10 µM unless noted.
A further test concerns PC-3 prostate. The settings on record: 10 µM unless noted.
For a further test, the system named is SK-MEL-5 melanoma. The settings on record: 10 µM unless noted.
In a further test the test system is UACC-62 melanoma. The settings on record: 10 µM unless noted.
The test system of the next test is LOX IMVI melanoma. The settings on record: 10 µM unless noted.
Another test relates to SK-MEL-2 melanoma. The settings on record: 10 µM unless noted.
The test system of a further test is EKVX NSCLC. To be noted: 10 µM unless noted.
The test system of another test is SN12C renal. The settings on record: 10 µM unless noted.
The subject of the next test is UO-31 renal. The settings on record: 10 µM unless noted.
The next test deals with TK-10 renal. The settings on record: 10 µM unless noted.
For another test, the system named is ACHN renal. To be noted: 10 µM unless noted.
Another test relates to CAKI-1 renal. The settings on record: 10 µM unless noted.
Another test concerns A498 renal. The settings on record: 10 µM.
Another test concerns HL-60(TB) leukemia. To be noted: 10 µM unless noted.
The subject of the next test is CCRF-CEM leukemia. To be noted: 10 µM unless noted.
The test system of another test is SK-MEL-28 melanoma. To be noted: 10 µM unless noted.

Compounds without any hit were thinned out: in the full panel of roughly 83,000, 20% have a hit.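 Compound tested at a single concentration for 48 hours in 96-well plates; a percent growth value below 10 was scored as active.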 Values without a mark were called inactive. Calls of active or inactive are those of the source.

On to `C[Se]C(=O)c1ccccc1OC(C)=O`, for which the growth in the test on HCT-15 colon is 81%; with HT29 colon, 11.1%; in the test on SNB-75 CNS it was -42.4% (active); in the test with SNB-19 CNS, 46.6%; with U251 CNS it was 46%; in the test on PC-3 prostate, 70%. Besides, the growth in the test with SK-MEL-5 melanoma was 79.3%; in the test with UACC-62 melanoma, 58.2%; in the test with LOX IMVI melanoma, 45.3%; in the test with SK-MEL-2 melanoma, 75.4%; in the test on EKVX NSCLC it was 33.2%; with SN12C renal, 69%. Also, the growth in the test with UO-31 renal was 33%; in the test on TK-10 renal, 27.5%; with ACHN renal it was 85.9%; with CAKI-1 renal, 64.4%; with A498 renal, 66.5%; in the test with HL-60(TB) leukemia, 32.8%. The growth in the test on CCRF-CEM leukemia was 63.3%.

Take `O=[N+]([O-])CC(c1ccccc1Cl)c1c(-c2ccccc2)[nH]c2ccccc12` (centres undefined): the growth with HCT-15 colon is 22.8%; in the test on HT29 colon, 8.38% (active); in the test with SNB-75 CNS, 6.44% (active); in the test with SNB-19 CNS it was 45.4%; in the test on U251 CNS it was 34.8%; in the test with PC-3 prostate, 31.6%. Also, the growth is 28.4% in the test on SK-MEL-5 melanoma; 30.7% in the test with UACC-62 melanoma; 33.4% in the test on LOX IMVI melanoma; 27.2% in the test with SK-MEL-2 melanoma; 40.6% with EKVX NSCLC; 53.4% in the test on SN12C renal. The growth in the test on UO-31 renal was 45.1%; in the test with TK-10 renal it was 61.6%; in the test with ACHN renal, 39.7%; in the test with CAKI-1 renal it was 24.4%; in the test with HL-60(TB) leukemia it was 6.94% (active); with CCRF-CEM leukemia, 23.6%.

Regarding `C=CCn1cc(C=C2C(=O)N(C)C(=O)N(C)C2=O)c2ccccc21`, the growth with HCT-15 colon was 106%; with HT29 colon, 104%; in the test with SNB-75 CNS it was 78.7%; in the test with SNB-19 CNS, 96.2%; in the test with U251 CNS it was 98.2%; in the test on PC-3 prostate it was 89.4%. Also, the growth in the test on SK-MEL-5 melanoma is 94.9%; in the test on UACC-62 melanoma it was 93.8%; in the test with LOX IMVI melanoma, 94.8%; in the test on SK-MEL-2 melanoma, 102%; with EKVX NSCLC it was 84.4%; in the test with SN12C renal it was 102%. Moreover, the growth in the test with UO-31 renal is 78.2%; in the test with TK-10 renal it was 120%; with ACHN renal, 98.9%; in the test with CAKI-1 renal, 90.3%; in the test with A498 renal it was -90.6% (active); in the test on CCRF-CEM leukemia it was 87.9%.

With `CC(=O)C(c1c(O)c2ccccc2oc1=O)c1cc(=O)oc2c1ccc1ccccc12` (centres undefined), the growth was 101% with HCT-15 colon; 109% in the test on HT29 colon; 67.8% with SNB-75 CNS; 90.7% with SNB-19 CNS; 91.5% in the test with U251 CNS; 85.7% in the test with PC-3 prostate. Moreover, the growth in the test with SK-MEL-5 melanoma was 96.5%; in the test with UACC-62 melanoma it was 91.1%; with LOX IMVI melanoma, 96.6%; in the test on SK-MEL-28 melanoma, 110%; in the test on EKVX NSCLC it was 92.1%; with SN12C renal, 87.1%. In addition, the growth with UO-31 renal was 80.3%; with TK-10 renal, 116%; in the test with ACHN renal, 101%; in the test with A498 renal, 79.8%; in the test on HL-60(TB) leukemia it was 96.9%; with CCRF-CEM leukemia, 94.5%.

As to `NC(=O)c1c(Br)n(C2OC(CO)C(O)C2O)c2ncnc(N)c12` (centres undefined), the growth in the test with HCT-15 colon was 3.75% (active); in the test on HT29 colon, 16.3%; in the test on SNB-75 CNS, 37.5%; in the test on SNB-19 CNS, 53.9%; in the test with U251 CNS, 33.4%; in the test with PC-3 prostate it was -10.5% (active). The growth in the test with SK-MEL-5 melanoma is 50.7%; in the test with UACC-62 melanoma, 8.21% (active); with LOX IMVI melanoma, 1.47% (active); in the test on SK-MEL-28 melanoma, -4.78% (active); in the test with EKVX NSCLC it was -2.28% (active); with SN12C renal, 13.4%. Also, the growth is 1.86% (active) in the test with UO-31 renal; 12.1% in the test with ACHN renal; -29.9% (active) in the test on A498 renal; -37.2% (active) in the test with HL-60(TB) leukemia; -34.4% (active) with CCRF-CEM leukemia.

Turning to `ClCCN(CCCl)Cc1ccc(Nc2ccnc3cc(Cl)ccc23)cc1`, the growth in the test on HCT-15 colon was 48.2%; in the test on HT29 colon, 10.2%; in the test with SNB-75 CNS, 45.1%; with SNB-19 CNS, 60.8%; with U251 CNS, 22.4%; in the test with PC-3 prostate it was 47.3%. Also, the growth in the test on SK-MEL-5 melanoma is 54.2%; in the test on UACC-62 melanoma, 26.8%; in the test with LOX IMVI melanoma, 20.1%; with SK-MEL-2 melanoma, -19.5% (active); in the test on SN12C renal it was 18.8%; in the test on UO-31 renal it was 34.6%. Also, the growth with TK-10 renal was 59.5%; in the test with ACHN renal, 5.15% (active); in the test on CAKI-1 renal, -32.8% (active); with A498 renal, 77.1%; with HL-60(TB) leukemia, -38.6% (active).

On to `CN(C)CC(C(=O)Cc1ccccc1)c1ccccc1` (centres undefined), for which the growth with HCT-15 colon is 37.2%; with HT29 colon, 30%; in the test with SNB-75 CNS it was 73.4%; in the test on SNB-19 CNS it was 100%; in the test on U251 CNS it was 110%; in the test on PC-3 prostate it was 73.2%. For the same compound, the growth is 97.2% in the test with SK-MEL-5 melanoma; 112% in the test on UACC-62 melanoma; 96.5% in the test with SK-MEL-28 melanoma; 82.2% with SK-MEL-2 melanoma; 110% in the test on EKVX NSCLC; 93.6% in the test with SN12C renal. For the same compound, the growth was -74% (active) in the test on UO-31 renal; -38.1% (active) in the test on TK-10 renal; 82.1% with CAKI-1 renal; 90.5% in the test on A498 renal; 66.3% in the test on HL-60(TB) leukemia; 67.1% in the test on CCRF-CEM leukemia.

For the compound `CC[C@H](C)[C@H](NC(=O)[C@H]1CCCCN1C)C(=O)N(C)[C@H](C[C@@H](OC(C)=O)c1nc(C(=O)N[C@@H](Cc2ccccc2)C[C@H](C)C(=O)OC)cs1)C(C)C`, the growth in the test on HCT-15 colon was 5.1% (active); with HT29 colon, -3.46% (active); in the test with SNB-75 CNS it was 31.8%; in the test with SNB-19 CNS, 31.4%; in the test with U251 CNS, 11.8%; with PC-3 prostate, 23.7%. Moreover, the growth in the test on SK-MEL-5 melanoma was -69.5% (active); with LOX IMVI melanoma it was 8.61% (active); in the test on SK-MEL-28 melanoma it was 53.6%; in the test on SK-MEL-2 melanoma, 42.8%; with EKVX NSCLC, 36.7%; with SN12C renal, 37.2%. Besides, the growth was 40.3% with UO-31 renal; 18.1% in the test on TK-10 renal; 13.6% with ACHN renal; 32.2% with CAKI-1 renal; 7.53% (active) in the test on A498 renal; -38.6% (active) with HL-60(TB) leukemia. Also, in the test on CCRF-CEM leukemia, the growth is 4.02% (active).

(Values after PubChem BioAssay (NCI).)
